This is part of a sample that, as a whole, favours compounds with a hit. Of some 83,000 tested, about 20% had one in any assay.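 For each line, cells grew in 96-well plates with the test compound present at a single concentration for 48 hours.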 The source made the active and inactive calls. The calls were made as follows: active = growth percent below 10; inactive = the rest.
Key:
Experiment in all cases: NCI-60 one-dose screen, 48 h (100 = growth as untreated, 0 = no growth, -100 = all killed)
NCI-H23 lung = conditions: 10 µM unless noted
NCI-H226 lung = conditions: 10 µM unless noted
NCI-H322M lung = conditions: 10 µM unless noted
HOP-62 NSCLC = conditions: 10 µM unless noted
HOP-92 NSCLC = conditions: 10 µM unless noted
A549/ATCC NSCLC = conditions: 10 µM unless noted
786-0 renal = conditions: 10 µM unless noted
COLO 205 colon = conditions: 10 µM unless noted
NCI-H522 lung = conditions: 10 µM

Measured: growth

O=C(Oc1cccc2ccccc12)c1ccccc1C(=O)c1ccccc1
inactive: NCI-H23 lung 93% | NCI-H226 lung 105% | NCI-H322M lung 101% | HOP-62 NSCLC 101% | HOP-92 NSCLC 54.5% | A549/ATCC NSCLC 88.3% | 786-0 renal 103% | COLO 205 colon 112%

CCCCNCCCN(CCCC)CCCNCCCC
inactive: NCI-H23 lung 104% | NCI-H226 lung 97.3% | NCI-H322M lung 99.5% | HOP-62 NSCLC 94.9% | HOP-92 NSCLC 41.5% | A549/ATCC NSCLC 95.4% | 786-0 renal 103% | COLO 205 colon 100%

COc1ccc2c(c1)c(CC(=O)[Se]C)c(C)n2C(=O)c1ccc(Cl)cc1
active: NCI-H23 lung 5.36% | NCI-H226 lung -34% | HOP-62 NSCLC -0.299% | HOP-92 NSCLC -6.92% | A549/ATCC NSCLC 7.25% | 786-0 renal 9.49%
inactive: NCI-H322M lung 55.8% | COLO 205 colon 50.1%

O[N+]1=CC=CCC1=S.On1ccccc1=S.[Zn]
active: NCI-H23 lung -53.1% | NCI-H226 lung -85.9% | NCI-H322M lung -87.3% | HOP-62 NSCLC -86.8% | HOP-92 NSCLC -64.5% | NCI-H522 lung -92.4% | 786-0 renal -74.2% | COLO 205 colon -74.9%

O=C1OC2(c3ccccc31)c1ccccc1-c1ccccc12
inactive: NCI-H23 lung 89.6% | NCI-H226 lung 95.8% | NCI-H322M lung 103% | HOP-62 NSCLC 93.8% | HOP-92 NSCLC 96.9% | A549/ATCC NSCLC 72.4% | 786-0 renal 86.2% | COLO 205 colon 81.7%

O=CN1N=C(c2ccc(Nc3ccnc4cc(Cl)ccc34)cc2)CC1c1ccc(Cl)cc1 (stereo not drawn)
inactive: NCI-H23 lung 39.2% | NCI-H226 lung 52.6% | NCI-H322M lung 44.1% | HOP-62 NSCLC 33.8% | HOP-92 NSCLC 49.5% | NCI-H522 lung 26.9% | 786-0 renal 27.9% | COLO 205 colon 12.1%

Source: PubChem BioAssay (NCI)
